According to PubChem BioAssay AID1159580 (chemical genetic matrix, 2015):
“And” between values parts separate entries of the source, which are not always exact repeats. Equal entries are not always repeated. Out of some 5,500 compounds screened, about 2,000 (36%) were called active. Not shown: some 18% with an inconclusive outcome. Rule as the data show it: active = normalized growth mostly below about 0.91 (no sharp cut-off); inconclusive = no clear call, values can overlap the other calls; inactive = mostly above about 0.92. Some of the results follow.

Assay: chemical genetic growth profiling, strain panel (AID 1159580);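 also: tested at 20 µM; growth read once vehicle control cultures reached saturation at 30 °C; 1 = growth at the plate median or of vehicle wells; lower values mean less growth of the strain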
Details: S. cerevisiae deletion strains, growth OD

Measured: normalized growth

Cc1nnc(NS(=O)(=O)c2ccc(N)cc2)s1
inactive: locus YAL021C, strain ccr4, active compounds read low 0.982 | locus YAL026C, strain drs2, active compounds read low 1.01 | locus YAL030W, strain snc1, active compounds read low 0.986 | locus YBL061C, strain skt5, active compounds read low 0.989 | locus YBR009C, strain hhf1, active compounds read low 1.01 | locus YBR021W, strain FUR4, active compounds read low 1.02 | locus YBR023C, strain chs3, active compounds read low 1.02 | locus YBR171W, strain sec66, active compounds read low 1 | locus YBR229C, strain ROT2, active compounds read low 1 | locus YBR231C, strain swc5, active compounds read low 0.99 | locus YBR279W, strain paf1, active compounds read low 1 | locus YCL011C, strain gbp2, active compounds read low 1.02 | locus YCL016C, strain dcc1, active compounds read low 1 | locus YCL029C, strain bik1, active compounds read low 0.992 | locus YCL061C, strain MRC1, active compounds read low 1.01 | locus YCL069W, strain vba3, active compounds read low 0.997 | locus YCR088W, strain abp1, active compounds read low 1 | locus YDL005C, strain med2, active compounds read low 1.02 | locus YDL035C, strain GPR1, active compounds read low 1.02 | locus YDL040C, strain nat1, active compounds read low 1.01 | locus YDL074C, strain BRE1, active compounds read low 1.05 | locus YDL101C, strain DUN1, active compounds read low 1 | locus YDL134C, strain PPH21, active compounds read low 1.02 | locus YDL185W, strain tfp1, active compounds read low 1 | locus YDL192W, strain arf1, active compounds read low 1.01 | locus YDR001C, strain nth1, active compounds read low 1.01 | locus YDR069C, strain doa4, active compounds read low 0.992 | locus YDR101C, strain arx1, active compounds read low 0.995 | locus YDR137W, strain rgp1, active compounds read low 1.01 | locus YDR159W, strain sac3, active compounds read low 0.979 | locus YDR162C, strain NBP2, active compounds read low 1.03 | locus YDR195W, strain ref2 0.947 | locus YDR297W, strain sur2, active compounds read low 1 | locus YDR318W, strain mcm21, active compounds read low 1.02 | locus YDR334W, strain swr1, active compounds read low 0.987 | locus YDR335W, strain msn5, active compounds read low 0.999 | locus YDR388W, active compounds read low 0.993 | locus YDR392W, strain spt3, active compounds read low 1.04 | locus YDR502C, strain sam2, active compounds read low 1.02 | locus YEL003W, strain gim4, active compounds read low 1 | locus YEL037C, strain rad23, active compounds read low 0.972 | locus YEL061C, strain CIN8 (second series), active compounds read low 1.01 | locus YEL061C, strain CIN8, active compounds read low 1.01 | locus YER015W, strain faa2, active compounds read low 1 | locus YER016W, strain bim1, active compounds read low 0.994 | locus YER110C, active compounds read low 0.984 | locus YER111C, strain swi4, active compounds read low 0.999 | locus YER155C, strain BEM2 (second series), active compounds read low 0.99 | locus YER155C, strain BEM2, active compounds read low 1 | locus YER167W, strain BCK2, active compounds read low 1.01 | locus YFR010W, strain ubp6, active compounds read low 1 | locus YGL078C, strain dbp3, active compounds read low 1 | locus YGL086W, strain mad1, active compounds read low 1 | locus YGL167C, strain pmr1, active compounds read low 1 | locus YGL173C, strain kem1, active compounds read low 0.985 | locus YGL227W, strain vid30, active compounds read low 1.01 | locus YGL240W, strain doc1, active compounds read low 1.02 | locus YGL248W, strain PDE1, active compounds read low 1 | locus YGL253W, strain hxk2, active compounds read low 1.01 | locus YGR135W, strain pre9, active compounds read low 1 | locus YGR252W, strain gcn5, active compounds read low 1.13 | locus YHR013C, strain ard1, active compounds read low 0.998 | locus YHR027C, strain rpn1, active compounds read low 1 | locus YHR030C, strain SLT2, active compounds read low 1.01 and 0.969 | locus YHR079C, strain IRE1 (second series), active compounds read low 0.96 | locus YHR079C, strain IRE1, active compounds read low 0.971 | locus YHR094C, strain hxt1, active compounds read low 0.981 | locus YHR129C, strain ARP1, active compounds read low 1 | locus YHR142W, strain chs7, active compounds read low 1.02 | locus YHR200W, strain rpn10, active compounds read low 1.01 | locus YIL066C, strain RNR3, active compounds read low 0.992 | locus YIL073C, strain SPO22, active compounds read low 1.06 | locus YIL125W, strain kgd1, active compounds read low 1.01 | locus YIR030C, strain dcg1, active compounds read low 0.991 | locus YJL092W, strain hpr5, active compounds read low 1 | locus YJL095W, strain BCK1 (second series), active compounds read low 0.988 | locus YJL095W, strain BCK1, active compounds read low 1.02 and 0.974 | locus YJL115W, strain asf1, active compounds read low 1.01 | locus YJL129C, strain trk1, active compounds read low 0.997 | locus YJL134W, strain LCB3, active compounds read low 1.01 | locus YJL154C, strain vps35, active compounds read low 1.01 | locus YJL164C, strain tpk1, active compounds read low 1.01 | locus YJL166W, strain qcr8, active compounds read low 1 | locus YJL168C, strain set2, active compounds read low 0.988 | locus YJL187C, strain SWE1 (second series), active compounds read low 1.01 | locus YJL187C, strain SWE1, active compounds read low 1 | locus YJR043C, strain POL32, active compounds read low 1.03 | locus YJR066W, strain TOR1, active compounds read low 0.925 | locus YJR075W, strain HOC1, active compounds read low 1.01
